For 25 molecules, composite z-score results are on record in PubChem BioAssay.

SMILES strings stand for the structures.

The test system of the assay is Chordin-like protein 2 (CHRDL2). The assay can be described thus: compounds binding chordin-like 2 – biochemical, small-molecule microarray, 635 nm fluorescence, primary screen (AID 1126).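 Note: printed compound slides probed with Chrdl2 protein at 4 µg/mL for 1 h at 4 C; score merges 667 nm emission intensity with signal to noise over three replicate slides.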 Particulars: fluorescence 635 nm, higher = more signal.
Regarding `COc1ccc([C@H]2OC[C@@H]3C[C@@H](Cc4ccccc4)C(=O)N32)cc1`, the composite z-score amounted to 0.377. `COCCCNC(=O)[C@@H]1c2ccccc2C(=O)N(Cc2ccccc2Cl)[C@H]1c1ccc(CO)cc1` registered a composite z-score of 0.683. Take `O=C1C2C=CC(C(O)c3cccc4ccccc34)N(Nc3ccccc3F)C2C(=O)N1c1ccccc1` (stereo not given): the composite z-score was -0.539. In turn, `COC(=O)[C@@]1(CCS(=O)(=O)c2ccccc2)N=C(c2ccc(OCCCO)cc2)O[C@H]1c1ccccc1CN=[N+]=[N-]` came in with a composite z-score of -0.149. Next, `C=C[C@H](OC)[C@@H](OC(=O)Nc1ccc(OC)cc1)c1ccc(O)c(F)c1`: -1.85. `C=CCC(OC(C)=O)[C@@H]1[C@@H](N(Cc2ccc(-c3ccccc3)cc2)C(=O)c2cccc3ccccc23)c2cc(OCCCO)ccc2N1C(=O)c1ccc(-c2ccccc2)cc1` (stereo not given in full) returned a composite z-score of 0.111. The molecule `C=CCOC(=O)[C@H]1[C@@H]2C(=O)O[C@@H](c3ccccc3)[C@@H](c3ccccc3)N2[C@@H](c2ccc(OCCOC(=O)[C@H]3C[C@H]4C(=O)N[C@@H](CCCC[N+](C)(C)C)C(=O)N4[C@H]3c3ccc(O)cc3)cc2)[C@]12C(=O)Nc1ccc(I)cc12` displayed a composite z-score of 1.11. In the case of `COC(=O)[C@@]1(Cc2ccc(OC)cc2)[C@@H]2C(=CC(=O)[C@H]2CC(=O)C(=O)N2CCCC2)CN1C(=O)c1ccccc1` it was -0.694. The molecule `C[C@H]1NC(=O)[C@@]23C(=O)N[C@@H](Cc4ccccc4)C2[C@H](C)[C@@]2(C)O[C@H]2C3/C=C/C/C=C\CNC(=O)[C@@H]2CCCN2C1=O` (stereo not given in full) gave a composite z-score of 0.258. In the case of `O=C(OCc1ccccc1)C1=CCC2c3[nH]c4ccccc4c3C(=O)C1N2S(=O)(=O)c1ccccc1[N+](=O)[O-]` (stereo not given) it was -0.328; in that of `COC(=O)[C@@]1(Cc2ccc(OC)cc2)[C@H]2c3cc(C(=O)N4CCCC4)n(Cc4ccc(C)c(F)c4F)c3C[C@H]2CN1C(=O)c1ccccc1`, -0.596. Regarding `C=CCOC(=O)[C@H]1[C@@H]2C(=O)O[C@@H](c3ccccc3)[C@@H](c3ccccc3)N2[C@@H](c2ccc(OCCOC(=O)[C@H]3C[C@H]4C(=O)N[C@@H](CCCCNC(C)=O)C(=O)N4[C@H]3c3cccc(OCCO)c3)cc2)[C@]12C(=O)Nc1ccccc12`, the composite z-score is 1.31.

On to `CC(C)c1ccc(NN2C(C(O)c3ccc(B(O)O)cc3)C=CC3C(=O)N(c4ccccc4)C(=O)C32)cc1` (stereo not given), for which the composite z-score was -1.06.

In the case of `CCCC=C(CCC)[C@@H](NC(=O)c1cccs1)c1ccc(C(F)(F)F)cc1`, the composite z-score is -0.595. In turn, `COc1ccc(C#Cc2ccc3c(c2)[C@]2(C(=O)N3)[C@H](C(=O)Nc3nc4ccccc4s3)[C@H]3C(=O)O[C@H](c4ccccc4)[C@H](c4ccccc4)N3[C@@H]2c2ccc(O)cc2)cc1` had a composite z-score of 0.172. Next, `CCCCCCc1nc(-c2cc(C)c(OC)c(C)c2)cc2c1[Si](C(C)C)(C(C)C)OC2`: 0.119.

Turning to `COCCOC(=O)N1C(=O)[C@@]2(c3cc(C#Cc4ccc(OC)cc4)ccc31)[C@H](c1ccccc1OCCO)N1[C@H](c3ccccc3)[C@H](c3ccccc3)OC(=O)[C@H]1[C@@H]2C(=O)NC[C@H](O)c1ccccc1`, the composite z-score was found to be 0.711. Consider `COC(=O)C(CC#Cc1ccc2c(c1)[C@]1(C(=O)N2)[C@H](c2ccc(OCCO)cc2)N2[C@H](c3ccccc3)[C@H](c3ccccc3)OC(=O)[C@H]2[C@@H]1C(=O)N1CCc2cc(OC)c(OC)cc2C1)C(=O)OC`, for which the composite z-score was 0.547.

Consider `COCCOC(=O)N1C(=O)[C@@]2(c3cc(C#CCC(C(=O)OC)C(=O)OC)ccc31)[C@H](c1ccccc1OCCO)N1[C@H](c3ccccc3)[C@H](c3ccccc3)OC(=O)[C@H]1[C@@H]2C(=O)N1CCN(c2ncccn2)CC1`, for which the composite z-score is 1.04. In the case of `O=C(c1ccccc1)N1C(=O)[C@]2(COC(c3ccc(OCCCO)cc3)=N2)Cc2ccccc21`, the composite z-score turned out to be 0.674.

Molecule `COc1ccc([Si](C)(C)[C@@H]2[C@@H](CCO)O[C@]3(C(=O)N(Cc4ccc(N(C=O)c5ccccc5)cc4)c4ccccc43)[C@H]2C)cc1` yielded a composite z-score of -0.402.

For the molecule `O=C1c2ccccc2[C@](Cc2ccccc2I)(C(=O)NCC(F)(F)F)[C@H](c2ccc(CO)cc2)N1Cc1ccccc1Cl`, the composite z-score is -0.466.

For the molecule `COCCOC(=O)N1C(=O)[C@@]2(c3cc(C#CCCO)ccc31)[C@H](C(N)=O)[C@H]1C(=O)O[C@H](c3ccccc3)[C@H](c3ccccc3)N1[C@@H]2c1ccc(O)cc1`, the composite z-score is -0.464.

As for `C=C(CCCC)/C(=C/C[C@@H](OC(=O)c1ccncc1)c1ccc(OCCO)cc1)c1cc(C(=O)OC)ccc1OC`, the composite z-score came to 0.0685.

For the molecule `C=CCN1C(=O)[C@]2(O[C@H](CCn3cc([C@H](O)c4ccccc4)nn3)[C@@H]([Si](C)(C)c3ccc(OC)cc3)[C@@H]2C)c2ccccc21`, the composite z-score is -0.278.
